# In the library only some 2.7% were active in any assay of this set; here they are far more common.
# PAFAH1B3 FP inh: PAFAH1B3 enzyme inhibitors, primary screen, biochemical, fluorescence polarization, human; Platelet-activating factor acetylhydrolase IB subunit alpha1 (Homo sapiens), Q15102; inhibition, % at 3.39 µM; recombinant PAFAH1B3, FP-rhodamine probe; 340,000 tested, 0.28% active;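 active = inhibition above the screen-wide average of all tested compounds plus 3 SD, cut at about 25% in these data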
# pPAFAH inh: pPAFAH enzyme inhibitors, primary screen, biochemical, fluorescence polarization, human; recombinant pPAFAH, FP-rhodamine probe fluorescence polarization; 330,000 tested, 1.5% active; inhibition, % at 3.39 µM; AID 463082, 2010;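 active = inhibition above the mean inhibition across the screen plus 3 SD, cut at about 25% in these data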;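 note: inhibitors block binding of the rhodamine activity-based probe so polarization drops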
# Target sequence (Q13093 whole entry, looked up): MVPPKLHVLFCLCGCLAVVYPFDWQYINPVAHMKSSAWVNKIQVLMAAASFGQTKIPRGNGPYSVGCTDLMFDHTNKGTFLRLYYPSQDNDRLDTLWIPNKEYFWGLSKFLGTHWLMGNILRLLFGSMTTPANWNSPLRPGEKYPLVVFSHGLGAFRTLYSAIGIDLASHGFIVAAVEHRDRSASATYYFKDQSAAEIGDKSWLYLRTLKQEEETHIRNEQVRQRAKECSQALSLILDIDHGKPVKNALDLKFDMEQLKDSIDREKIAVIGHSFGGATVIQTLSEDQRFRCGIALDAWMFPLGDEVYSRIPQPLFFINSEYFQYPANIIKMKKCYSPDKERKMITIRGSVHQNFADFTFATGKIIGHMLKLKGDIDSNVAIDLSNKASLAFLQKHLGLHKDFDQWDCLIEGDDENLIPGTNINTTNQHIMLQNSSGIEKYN
# PAFAH1B2 FP inh: PAFAH1B2 enzyme inhibitors, primary screen, biochemical, fluorescence polarization, human; Platelet-activating factor acetylhydrolase IB subunit alpha2 (Homo sapiens), P68402; recombinant PAFAH1B2, FP-rhodamine activity probe; inhibition, % at 3.39 µM; 340,000 tested, 1.2% active; AID 492953, 2010;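 active = inhibition above the mean of all tested compounds plus 3 SD, cut at about 24% in these data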
# TCR-CD3 inh: inhibitors of human TCR-CD3 interaction, primary screen, biochemical, fluorescence, TAMRA-labeled TCR probe | T-cell receptor (TCR) | inhibition, % at 9.4 µM | 360,000 tested, 0.37% active | AID 651800, 2012; in the data active = inhibition above about 19%;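 note: recombinant mutant TCR 2C K166C tagged with TAMRA read by polarization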
# PAFAH2 inh: PAFAH2 enzyme inhibitors, primary screen, biochemical, fluorescence polarization, human; Platelet-activating factor acetylhydrolase 2, cytoplasmic (Homo sapiens), Q99487; recombinant PAFAH2, FP-rhodamine activity probe; inhibition, % at 3.39 µM; 340,000 tested, 0.99% active;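 active = inhibition above the mean over all tested compounds plus 3 SD, cut at about 30% in these data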;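 note: inhibitors block probe labeling of enzyme so polarization drops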
# A number is an active result; 0 = inactive; - = no result given.
SMILES,PAFAH1B3 FP inh,pPAFAH inh,PAFAH1B2 FP inh,TCR-CD3 inh,PAFAH2 inh
O=C(NCCN1CCOCC1)c1cccc(S(=O)(=O)Nc2ccc(Br)cc2)c1,0,34,0,0,0
O=C1NC[C@@H](CCCCN2C[C@H](Cc3ccccc3)N(CCc3ccc(O)cc3)C(=O)C2=O)N(CC2CCCCC2)C1=O,-,-,-,0,-
CCOc1ccc(NS(=O)(=O)c2ccc(NC(=S)NC(=O)C(C)C)cc2)cc1,0,32.9,0,0,0
CCOc1ccc(OCCC(=O)OCC(=O)NC2CCCCC2)cc1,0,30.5,0,0,0
CCc1ccccc1NC(=O)CSc1ccsc1[N+](=O)[O-],0,25.2,0,0,0
CCOc1cccc(C=NNc2ccc(S(=O)(=O)Nc3ccccc3C(=O)O)cc2[N+](=O)[O-])c1O,0,30.1,0,0,0
N#CC12COC3(CCCCC3C1(C#N)C#N)OC2=N (stereo not given),35,0,0,0,38
Cn1nnnc1Sc1ncnc2scc(-c3ccc(Br)cc3)c12,0,0,0,0,0
C[C@H](O)[C@@H]1C(=O)N2CCc3c([nH]c4c(-c5ccccc5)cccc34)[C@@H]2C[C@@H]1N(C)C(=O)NC1CCCCC1,-,-,-,0,-
CN(C(=O)COC(=O)c1cc(NS(=O)(=O)c2cc([N+](=O)[O-])ccc2Cl)ccc1O)C1CCCCC1,0,0,26,0,0
CCCN1C(=O)c2[nH]nc(-c3ccccc3)c2C1c1ccc(C)cc1 (stereo not given),-,-,-,0,-
CCOc1cc(S(=O)(=O)N(Cc2ccccc2)Cc2ccccc2)c(OCC)cc1-n1cnnn1,0,-,0,0,0
Cc1sc(NC(=O)C2CCCCC2C(=O)O)c(C(N)=O)c1-c1ccc(C(C)(C)C)cc1 (stereo not given),0,0,26,0,0
COC(=O)[C@]12C[C@H](CC(=O)NCC3CCCCC3)C(=O)N(Cc3ccccc3)C1=C[C@H](C(C)C)O[C@@H]2C1CC1,-,-,-,0,-
O=C(NN1C(=O)c2cc(Br)ccc2NC1c1cc(Br)cc(Br)c1O)c1ccncc1 (stereo not given),0,30,0,0,0
CC(C)(C)C1C=C(Sc2ccccc2)C(=O)O1 (stereo not given),0,0,0,0,0
COc1ccc(C(=O)CSC2=C(C#N)C3(CCCCC3)C(C#N)=C(N)N2)cc1,0,0,27,0,0
O=S(=O)(NCC(Nc1ccccc1)c1ccccc1)c1ccc(Cl)cc1 (stereo not given),0,0,0,0,0
Cc1ccc(N/N=C(/Sc2nnnn2-c2ccccc2)C(=O)c2ccccc2)cc1,0,0,27,0,0
Cc1ccc(C(=O)Nc2cccc(S(=O)(=O)N3CCCCC3)c2)cc1[N+](=O)[O-],0,0,0,0,0
COc1ccc(OC)c(/C=N/c2oc(-c3ccco3)c(-c3ccco3)c2C#N)c1,0,29.6,0,0,0
O=C(O)CSc1cccc[n+]1[O-],0,0,0,0,0
O=C(COC(=O)c1ccc([N+](=O)[O-])s1)NCc1ccc(F)cc1,44.3,25.6,0,0,52.5
O=C(C(=O)N1CCN(C(=O)c2cc(C(F)(F)F)cc(C(F)(F)F)c2)CC1)c1cccc(C(F)(F)F)c1,-,-,-,0,-
CC1(C)CC2CC(C)(CN2C(=O)COC(=O)c2ccc(NC(=O)CC#N)cc2)C1 (stereo not given),0,0,0,0,0
SMILES,PAFAH1B3 FP inh,pPAFAH inh,PAFAH1B2 FP inh,TCR-CD3 inh,PAFAH2 inh
O=C(CCl)N(c1ccccc1)C1CCCCC1,0,0,33,0,0
CCn1c(C)nc2cc(C(=O)NNC(=O)CN(C)S(=O)(=O)c3ccc(NC(C)=O)cc3)ccc21,0,0,0,0,0
Cc1nn(CC(=O)NCc2ccc(-n3cccn3)cc2)c(C)c1[N+](=O)[O-],0,0,0,0,0
O=C(O)c1cc(OCc2ccccc2)cc(OCc2ccccc2)c1,0,0,28.8,0,0
Cc1cc(N(C)C)ccc1[N+](=O)[O-],0,0,0,0,0
Cc1nc(CS(=O)(=O)c2ccc(Cl)cc2)sc1C(=O)O,0,0,25,0,0
COc1ccc(NS(=O)(=O)c2ccc(N3CCCCC3)c(N)c2)cc1,0,0,0,0,0
Nc1[nH]c(C(=O)c2ccccc2)c(-c2ccc3ccccc3c2)c1C(=O)NC1CC1,-,-,-,0,-
NNC(=O)c1cc(O)c(O)c(O)c1,0,30,0,57,0
CCOc1ccc(N(CC(=O)NCCc2ccc(Cl)cc2)S(=O)(=O)c2c(C)[nH]c(=O)[nH]c2=O)cc1,0,0,28.1,0,0
O=C(CN1CCCC(O)C1)N1c2ccccc2Sc2ccc(C(F)(F)F)cc21 (stereo not given),0,0,0,0,0
O=S(=O)(NCCc1cccs1)c1ccc(Br)cc1,0,0,25,0,0
N#Cc1nc(COc2ccc(Cl)cc2)oc1NCc1ccc2c(c1)OCO2,0,0,29,0,0
Cn1ccsc1=NC(=O)c1ccc(OC(F)(F)F)cc1,0,0,0,0,0
Cc1cc2c(cc1S(=O)(=O)NCC(C)c1ccccc1)n(C)c(=O)c(=O)n2C (stereo not given),0,0,26,0,0
Cc1nonc1NC(=O)CSc1nc(C2CCCCC2)nc2ccccc12,0,0,0,0,0
CC(C)(C)N(Cc1ccccc1)C(=O)COC(=O)c1ccccc1SCC(=O)N1CCCC1,0,0,0,0,0
O=C(NCC1CCCO1)c1cccc2c1C(=O)c1ccc(N3CCC(Cc4ccccc4)CC3)cc1S2(=O)=O (stereo not given),0,33,0,-,0
Cc1c(NC(=S)NC(=O)c2ccccc2)c(=O)n(-c2ccccc2)n1C,0,0,0,0,0
CC(=O)Nc1cccc(-c2ccnc3c2CC(C(=O)Nc2cccc(OC(F)(F)F)c2)O3)c1 (stereo not given),-,-,-,0,-
Cc1ccc(C(=O)N2CCC(N3CCC(C(=O)N4CCOCC4)CC3)CC2)cc1C,0,0,0,0,0
Cc1ccccc1S(=O)(=O)N1C(c2ccc(Cl)c(Cl)c2)CC=C(C(=O)O)C1c1cccc(Br)c1 (stereo not given),-,-,-,0,-
COC(=O)C1=C(CSc2nc3c(cc2C#N)CN(C)CC3)OC(N)=C(C#N)C1c1ccccc1F (stereo not given),0,28.4,0,-,0
Cc1ccc(CC2SC(N=C(N)N)=NC2=O)cc1 (stereo not given),0,0,0,0,0
O=c1[nH]c2ccccc2c2nc3ccccn3c12,0,0,0,0,0
COc1ccccc1-c1n[nH]c(=S)n1-c1ccccc1,0,0,25,0,0
CCOC(=O)c1ccc(NC(=O)C2(c3ccc(Cl)cc3)CCCC2)cc1,0,0,29,0,0
CN1C(=O)C(CC(=O)Nc2ccc(F)cc2)N(CCCc2ccccc2)C1=S (stereo not given),0,0,27.0,0,0
CCN(c1ccccc1)S(=O)(=O)c1ccc(Cl)c(NC(=O)COC(=O)c2ccc(O)cc2)c1,0,33.7,0,0,67.4

# Compound activity as filed in PubChem BioAssay.
